In PubChem BioAssay (EPA / NIEHS) one finds outcome and AC50 data, which are given here for 40 molecules.

Activity calls are given as the source filed them. The calls were made as follows: active = hit-call score of the fitted dose curve at least 0.9, where 1 is the maximum; inactive = score below 0.9.

Read-out in the assay: TIMP metallopeptidase inhibitor 1 (TIMP1), TIMP1 (gene 7076)
Nature of the assay: BSK_hDFCGF_TIMP1: BioMAP Diversity Plus: hDFCGF Assay for TIMP metallopeptidase inhibitor 1 (TIMP1) Biomarker Activity (AID 2283062). Particulars: primary human foreskin fibroblasts; actives raise or lower the signal. On the procedure:
BSK_hDFCGF is a cell-based, multiplexed-readout assay that uses foreskin fibroblast, a human skin primary cell, with measurements taken at 24 hours after chemical dosing in a 96-well plate.BSK_hDFCGF_TIMP1 is an assay component measured in the BSK_hDFCGF assay. It measures TIMP-1 antibody related to regulation of gene expression using ELISA technology.Data from the assay component BSK_hDFCGF_TIMP1 was analyzed into 1 assay endpoint. This assay endpoint, BSK_hDFCGF_TIMP1, was analyzed with bidirectional fitting relative to DMSO as the negative control and baseline of activity. Using a type of binding reporter, gain or loss-of-signal activity can be used to understand changes in the signaling as they relate to the gene TIMP1. Furthermore, this assay endpoint can be referred to as a primary readout, because this assay has produced multiple assay endpoints where this one serves a signaling function. To generalize the intended target to other relatable targets, this assay endpoint is annotated to the protease inhibitor intended target family, where the subfamily is metalloproteinase inhibitor.
The levels of cell surface (or secreted, indicated by the prefix "s") biomarker endpoints were measured by ELISA. Overt cytotoxicity to cells in confluent adherent cultures (all systems other than the BT system) was assessed by measuring total protein levels using sulforhodamine B (SRB) staining in parallel cultures at the time of biomarker measurements, indicated as SRB endpoints. For proliferation assays for adherent cell types, individual cell types are cultured at sub-confluence and relative cell numbers quantified by SRB staining at time points optimized for each system (48 h: 3C and CASM3C systems; 72 h: BT and HDF3CGF systems; 96 h: SAg system). SRB was performed by staining cells with 0.1% SRB after fixation with 10% TCA and reading wells at 560 nm.Viability and proliferation of PBMC (T cells) was quantified by Alamar Blue reduction for the SAg and BT systems. For PBMC viability (referred to as PBMC Cytotoxicity within the assay endpoint names), cells were plated (75,000/well in a 96-well plate) and then chemical samples added for 1 h before addition of activators, SEB and TSST-1 (20 ng/mL final concentration each). Cells were incubated for 90 h. Then, Alamar Blue (20 uL/well) (Invitrogen, Cat DAL1100) was added for 6 h, and the plates were read with a fluorescence microplate reader at 546/580 nm (excitation/emission). For PBMC proliferation, cells were plated and activated as above but incubated for only 16 h prior to addition of Alamar Blue. Plates were read after 6 h.
`CCC(=NOC/C=C/Cl)C1=C(O)CC(C2CCOCC2)CC1=O` (stereo not given): the result was inactive. Still for that read-out and setting: next, `CN(C)[C@@H]1C(=O)C(C(N)=O)=C(O)[C@@]2(O)C(=O)C3=C(O)c4c(O)cccc4[C@@](C)(O)[C@H]3[C@H](O)[C@@H]12`: “inactive”. Take `CSc1nnc(C(C)(C)C)c(=O)n1N`: the AC50 – broadly, the midpoint of the concentration-response curve, whichever way the signal moves – is 30.4 µM (active).

Take `CN(C)C(=O)Nc1cccc(C(F)(F)F)c1`: the outcome was inactive. The same measure, in the same setting: the same measure for `CC(COc1ccc(Oc2ccccc2)cc1)Oc1ccccn1` (stereo not given): “inactive”. Still for that read-out and setting: next, `CNC(=O)ON=C(SC)C(=O)N(C)C`: “inactive”; `O=C(O)c1cc(Oc2ccc(C(F)(F)F)cc2Cl)ccc1[N+](=O)[O-]`: “inactive”. Same read-out and setting: the same measure for `CCc1cnc(C2=NC(C)(C(C)C)C(=O)N2)c(C(=O)O)c1` (stereo not given): “inactive”; for `CCCCOC(=O)c1ccccc1C(=O)O`: “inactive”; for `C[N+]1(C)CCCCC1`: “inactive”. In the case of `COP(=O)(OC)C(O)C(Cl)(Cl)Cl` (stereo not given), the result was inactive. The same measure, in the same setting: next, `CC(C)=CC1C(C(=O)OCN2C(=O)C3=C(CCCC3)C2=O)C1(C)C` (stereo not given): “inactive”. The same measure, in the same setting: next, `CCCCOC(=O)[C@@H](C)Oc1ccc(Oc2ccc(C#N)cc2F)cc1`: “inactive”. On the same count and under the same terms, next, `CCCCN(CC)c1c([N+](=O)[O-])cc(C(F)(F)F)cc1[N+](=O)[O-]`: “inactive”; `Nc1nc(N)nc(NC2CC2)n1`: “inactive”. Consider `COP(=O)(OC)OC(Br)C(Cl)(Cl)Br` (stereo not given), for which the AC50 was 15.7 µM (active). Take `CCOP(=O)(NC(C)C)Oc1ccc(SC)c(C)c1` (stereo not given): the outcome was inactive. Still for that read-out and setting: the same measure for `C#CC(C)(C)NC(=O)c1cc(Cl)cc(Cl)c1`: “inactive”; for `CCOP(=O)(SC(C)CC)N1CCSC1=O` (stereo not given): “inactive”; for `CSC1=N[C@@](C)(c2ccccc2)C(=O)N1Nc1ccccc1`: “inactive”.

Regarding `Nc1c(Cl)cc([N+](=O)[O-])cc1Cl`, the result was inactive. Still for that read-out and setting: next, `CSc1nc(NC(C)C)nc(NC(C)C)n1`: “inactive”; `CC(C)[C@H](C(=O)O[C@H](C#N)c1cccc(Oc2ccccc2)c1)c1ccc(Cl)cc1`: “inactive”; `CCOP(=S)(OCC)Oc1ccc([N+](=O)[O-])cc1`: “inactive”. The same measure, in the same setting: the same measure for `CC1(C(=O)Nc2ccc(O)c(Cl)c2Cl)CCCCC1`: “inactive”; for `COP(=O)(NC(C)=O)SC` (stereo not given): “inactive”; for `C#CCC1=C(C)C(OC(=O)C2C(C=C(C)C)C2(C)C)CC1=O` (stereo not given): “inactive”. Still for that read-out and setting: the same measure for `COc1cc(OC)nc(Sc2cccc(Cl)c2C(=O)O)n1`: “inactive”; for `S=C1NCCN1`: “inactive”; for `CCC(CC)Nc1c([N+](=O)[O-])cc(C)c(C)c1[N+](=O)[O-]`: “inactive”. Take `CCc1cccc(C)c1N(C(=O)CCl)C(C)COC` (stereo not given): the outcome was inactive. Same read-out and setting: the same measure for `Cc1nn(-c2cc(NS(C)(=O)=O)c(Cl)cc2Cl)c(=O)n1C(F)F`: “inactive”; for `CCCSP(=O)(OCC)Oc1ccc(Br)cc1Cl` (stereo not given): “inactive”; for `CCOP(=S)(Oc1cnc(C(C)(C)C)nc1)OC(C)C` (stereo not given): “inactive”.

On to `COc1ccc(C(=CC(=O)N2CCOCC2)c2ccc(Cl)cc2)cc1OC`, for which the result was inactive. The same measure, in the same setting: the same measure for `CCOC(=O)CC(SP(=O)(OC)OC)C(=O)OCC` (stereo not given): “inactive”; for `CCOP(=S)(OCC)OC(Cl)C(Cl)(Cl)Cl` (stereo not given): “inactive”. Consider `CC1=NNC(=O)N(/N=C/c2cccnc2)C1`, for which the result was inactive.

Turning to `CNc1cnn(-c2cccc(C(F)(F)F)c2)c(=O)c1Cl`, the outcome was inactive. For the molecule `FC(F)C(F)(F)OCC(Cn1cncn1)c1ccc(Cl)cc1Cl` (stereo not given), the result was inactive.
